This is part of a sample that, as a whole, favours compounds with a hit. Of some 83,000 tested, about 20% had one in any assay.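 Method: cells in 96-well plates; compound added at one concentration; 48 h incubation; percent growth measured; values under 10 scored active.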 Activity calls are given as the source filed them.

The test concerns HL-60(TB) leukemia. As to the kind of experiment: NCI-60 one-dose screen, 48 h (100 = growth as untreated, 0 = no growth, -100 = all killed). The conditions noted are these: 10 µM unless noted.
Turning to `NNC(=O)CNc1ccc2ccccc2c1`, the growth was 84.8% (inactive).

With `CNc1ccc(-c2cc(=O)oc3ccc(Cl)cc23)cc1`, the growth is -13.5% (active).

For `Cc1c(-c2ccc(C3CCCCC3)cc2)nc2ccc(F)cc2c1C(=O)O`, the growth is 24.8% (inactive).

On to `C=C(C)[C@@H]1CC[C@]2(C(=O)NCCCCCCN(CCCN)CCCN)CC[C@]3(C)[C@H](CC[C@@H]4[C@@]5(C)CC[C@H](OCCCN)C(C)(C)[C@@H]5CC[C@]43C)[C@@H]12`, for which the growth is 37% [100 µM] (inactive).

Regarding `CC(=O)ON1CCCC(P(=O)(OCCSC(=O)C(C)(C)C)OCCSC(=O)C(C)(C)C)C1=O` (stereo unspecified), the growth is 14% (inactive).

For the compound `COc1ccc(Cc2nc(C#N)c(N3CCN(c4ccc(F)cc4)CC3)o2)cc1`, the growth was 79.2% (inactive).

As for `COc1ccc(C(=O)/C=C/c2cc(-c3cc(OC)c(OC)c(OC)c3)n[nH]2)cc1`, the growth was 23.2% (inactive).

Regarding `Cc1cccc(NC(=O)c2sc3nc4c(cc3c2N)CCC4)c1C`, the growth was 8.43% (active).

As to `COc1ccc(Sc2[nH]c(C(C)=O)c3ccccc23)cc1`, the growth was 23.3% (inactive).

Regarding `COc1cc(C2C3CC4CCCC[C@H]4N3[C@@]3(C(=O)Nc4cc(Cl)ccc43)C2C(=O)c2nc3ccccc3[nH]2)cc(OC)c1OC` (stereo partly specified), the growth was 21.8% (inactive).

Take `COc1cc(C2C3=C(COC3=O)N(CCO)c3cc4c(cc32)OCCO4)cc(OC)c1O` (stereo unspecified): the growth is -9% (active).

For the compound `CC[C@H](Nc1nc(N)nc(N)c1Cl)c1nc2cccc(NCc3ccc(C(=O)NO)cc3)c2c(=O)n1-c1ccccc1`, the growth was -34.7% (active).

`COc1ccc(Nc2ccnc(NCCNc3ccnc4cc(Cl)ccc34)n2)cc1`: the growth is 39% (inactive).

Take `CCn1c(C)nc2cc(C(N)=O)ccc21`: the growth is 79.7% (inactive).

For the compound `CCCCn1cnc2c(SCc3ccc([N+](=O)[O-])cc3)nc(N)nc21`, the growth was -42.6% (active).

For `COc1cc(/C=N\NC(=O)CN2CCN(c3cc4c(cc3F)c(=O)c(C(=O)N/N=C/c3cc(OC)c(OC)c(OC)c3)cn4C3CC3)CC2)cc(OC)c1OC`, the growth was -10.2% (active).

For the compound `COc1ccccc1N1C(=N)S/C(=C\c2ccc(OCc3ccccc3F)cc2)C1=O`, the growth is 112% (inactive).

With `COc1ccc(-c2nn(-c3ccccc3)cc2/C=C/C(=O)OCc2cn(-c3ccc(F)c(Cl)c3)nn2)cc1`, the growth is 83.3% (inactive).

For the compound `COc1ccc(-c2nc3sccn3c2/C=C/C(=O)c2cc(OC)c(OC)c(OC)c2)cc1`, the growth was 56.5% (inactive).

For the compound `COc1cccc(-c2nc(-c3ccc(NC(=O)c4ccccc4)cc3)[nH]c2-c2ccnc(Br)c2)c1`, the growth is -34% (active).

Take `COC(=O)[C@]12CC[C@@H](C)[C@H](C)[C@@H]1C1=CC[C@@H]3[C@@](C)(CC#N)C4=C(C[C@@]3(C)[C@]1(C)CC2)OC[C@]4(C)C=O`: the growth was -10.8% (active).

`O=C1c2cccc(NCCN=Cc3cc(O)ccc3O)c2C(=O)c2c(NCCN=Cc3cc(O)ccc3O)cccc21`: the growth is -72.5% (active).

As to `CC12CCC(CC1)C(C)(C)O2`, the growth is 103% (inactive).

For `C=CC(=O)N[C@@H](/C=C/C(=O)OCC)Cc1ccc(-c2cc(Cl)cc(Cl)c2)cc1`, the growth is -27.4% (active).

Regarding `Cc1ccc(-c2csc(NC(=O)N3CCN(c4cc5c(cc4F)c(=O)c(C(=O)O)cn5C4CC4)CC3)n2)cc1`, the growth is -15.5% (active).

Consider `NC1=NC(=O)NC1(c1ccccc1)c1ccccc1`, for which the growth was 98.4% (inactive).

Regarding `Cc1ccccc1N1CCN(C(=S)c2ccccc2)CC1`, the growth was 108% (inactive).

Take `COc1ccc(NC(=O)CSc2oc(-c3ccccc3)nc2S(=O)(=O)c2ccc(Cl)cc2)c(OC)c1`: the growth was 49.4% (inactive).

Turning to `O=c1cc(-c2ccccc2)oc2c1ccc1ccccc12`, the growth is 106% (inactive).

As for `C#CCOc1cccc(Nc2ncnc3ccc(NC(=O)C=C)cc23)c1`, the growth was 29.3% (inactive).

With `FC(F)(F)c1ccc2c(Nc3cccc(C4CC(c5ccccc5)=NN4c4ccc(Cl)cc4)c3)ccnc2c1` (stereo unspecified), the growth is 36.5% (inactive).

Take `CCCNC(=O)c1ccc(S(N)(=O)=O)cc1`: the growth was 133% (inactive).

Regarding `Cc1ccc(C2=NNC(c3sc(Cl)nc3Cl)C2)cc1` (stereo unspecified), the growth is 92.7% (inactive).

As for `C/C(=C(\c1ccc(OCCN2CCOCC2)cc1)c1ccc(OC(=O)C2CCCCC2)cc1)c1ccc(Cl)cc1`, the growth was 96.4% (inactive).

For the compound `N#Cc1c(-c2ccccc2)nc2c(c(-c3ccc(Cl)cc3)nn2-c2ccccc2)c1-c1ccc([N+](=O)[O-])cc1`, the growth was 103% (inactive).

Consider `COc1ccc(-c2nnc3c4[nH]cnc4ncn23)c(OC)c1`, for which the growth was 12.8% (inactive).

The values are drawn from PubChem BioAssay (NCI).
